The campaign covered roughly 300,000 compounds. About 37,000 (12%) were called active. Cut-off read from the data, not from the text of the source: active = max response mostly above about 13% (no sharp cut-off); inactive = mostly below about 14%. The full list was thinned out, with actives kept by preference.
experiment: Cycloheximide Counterscreen for Small Molecule Inhibitors of Shiga Toxin; settings: cell reporter, cycloheximide protein synthesis inhibition counterscreen; active compounds read high; note: read at 38.3 µM for the half of the compounds with a filed dose; 0% is about no effect

| Compound | max response |
| --- | --- |
| CCC(=O)Nc1ccc2nn(-c3ccc(F)cc3)nc2c1 | 48.7% (active) |
| O=C(CCc1ccccc1)Nc1ncc([N+](=O)[O-])s1 | 60.9% (active) |
| Cc1cc(C)n(-c2cc(Oc3ccccc3)ncn2)n1 | 21.7% (inactive) |
| Cc1cc(=O)n2nc(N3CCCC(C(=O)NCc4ccc(Cl)cc4)C3)sc2n1 (configuration not stated) | -2.2% (inactive) |
| Cc1nc2ccccc2c(-c2ccccc2)c1C(=O)c1ccccc1 | -4.4% (inactive) |
| CCn1nc(C)c(CN2CCN(Cc3ccc(OC)c(C)c3C)C(CCO)C2)c1C (configuration not stated) | -1.08% (inactive) |
| CCOc1cc(NC(=O)c2ccco2)c(OCC)cc1NC(=O)COc1ccccc1 | -3.22% (inactive) |
| CC(C)(C)NC(=O)CSc1nnc(NC(=O)CCc2ccccc2)s1 | -0.182% (inactive) |
| CC1CCC(NC(=O)c2ccc(N3CCCC3=O)cc2)CC1 (configuration not stated) | 40.8% (active) |
| Fc1ccc(/C=N/n2c(COc3ccccc3)n[nH]c2=S)cc1 | -4.69% (inactive) |
| CCN(CC)CCCNC(=O)COc1ccc2oc3c(c2c1)CCCC3 | -5.99% (inactive) |
| Cc1ccc(OC(=O)c2cncc(Br)c2)c(C)c1 | -1.19% (inactive) |
| O=C(N/N=C/c1cccc(O)c1)c1cc2c(ccc3ccccc32)o1 | 8.61% (inactive) |
| COc1ccc(C(=O)Nc2ccc3c(c2)OCO3)cc1OC | 57.2% (active) |
| Cc1cc(C)nc(NS(=O)(=O)c2ccc(N3C(=O)C4CCCCC4C3=O)cc2)n1 (configuration not stated) | 1.2% (inactive) |
| O=C(CC(=O)N/N=C\c1cccc(Cl)c1Cl)NCc1ccccc1 | 8.71% (inactive) |
| O=C(CC1C(=O)NCCN1CC(c1ccccc1)c1ccccc1)NCC1CCOCC1 (configuration not stated) | -4.31% (inactive) |
| CC1CCCN(CCCNC(=O)CN2C(=O)COc3ccc(S(=O)(=O)N4CCOCC4)cc32)C1 (configuration not stated) | -6.25% (inactive) |
| CCc1cc2c(=O)c(-c3ccon3)c(N)oc2cc1OC | 40.8% (active) |
| CCCCSc1nnc(-c2ccc(NC(=O)CC)cc2)n1C | -3.61% (inactive) |
| Cc1sc2nc(CSCC(=O)Nc3c(Cl)cccc3Cl)[nH]c(=O)c2c1C | 13.5% (inactive) |
| CC(C)c1nc(SCC(=O)Nc2cccc(C(=O)O)c2)c2c3c(sc2n1)CCCC3 | 2.36% (inactive) |
| O=c1ccnc(Nc2ccc(Cl)cc2)[nH]1 | 1.06% (inactive) |

| Compound | max response |
| --- | --- |
| CC(C)(C)c1ccc(C(=O)NNC(=O)Cc2ccccc2)cc1 | 37.7% (active) |
| CC(=O)c1ccc(NC(=O)C(C)NCc2ccc(Cl)cc2)cc1 (configuration not stated) | 32.7% (active) |
| Brc1ccc2c(c1)[C@H]1OCC[C@H]1[C@@H](c1cccs1)N2 | 8.72% (inactive) |
| Cc1sc(NC(=S)NC(=O)c2cccs2)nc1-c1ccc(CC(C)C)cc1 | 9.37% (inactive) |
| CC(C)NC(=O)N1CCN(c2ccncc2S(=O)(=O)N2CCCCC2)CC1 | 0.305% (inactive) |
| COc1cccc(-n2c(N)cc(=O)nc2SCC(=O)Nc2cc(C)on2)c1 | -3.66% (inactive) |
| COc1ccccc1-c1nnc(NC(=O)c2cccc(N3C(=O)CCC3=O)c2)o1 | -0.976% (inactive) |
| O=C(COc1ccc(Cl)cc1)Nc1ccc2c(c1)OCO2 | 15.8% (active) |
| COc1ccc(-c2cc(C(=O)NC(Cc3c[nH]c4ccccc34)C(=O)O)c(C)o2)cc1OC (configuration not stated) | 32.9% (active) |
| O=C(O)COc1ccc(-c2nccc(-c3cccs3)n2)cc1 | -3.38% (inactive) |
| Cc1c(CNCCc2ccccc2)c(C(=O)O)c(C)n1-c1ccccc1 | 12.6% (active) |
| CC(=O)c1nc2ccccc2n1Cc1ccccc1 | -1.93% (inactive) |
| CCOC(=O)Nc1ccc2c(c1)N(C(=O)CCCl)c1ccccc1[S@]2=O | 4.2% (inactive) |
| CC(=O)c1c(C)oc2ccc(NS(=O)(=O)c3ccc(C(=O)O)cc3)cc12 | -0.66% (inactive) |
| Cc1ccc(S(=O)(=O)CC(=O)NC(C)c2ccccc2)cc1 (configuration not stated) | -0.898% (inactive) |
| C/C(=N\NC(=O)NC1CCCCC1)c1ccc(OC(F)F)cc1OC(F)F | 9.08% (inactive) |
| COc1ccc(Cn2c(-c3ccc(Cl)cc3)c[n+]3ccccc23)cc1 | 50.5% (active) |
| Cc1ccc(Nc2nc(CSc3nnc(-c4ccncc4)n3-c3ccccc3C)cs2)cc1 | 6.52% (inactive) |
| Cn1c(=O)[nH]c(=O)c2c1[nH]c(=S)n2Cc1ccccc1 | -6.84% (inactive) |
| Cc1ccc(CN(Cc2cccnc2)C(=S)Nc2cccc(Cl)c2C)cc1 | 9.59% (inactive) |
| Cc1cc(N/N=C/c2ccccc2F)c2ccccc2n1 | -1.58% (inactive) |
| Cc1nn(-c2ccccc2)c(C)c1NC(=O)CCl | 17.3% (inactive) |
| O=C(c1ccc(OC2CCN(C/C=C/c3ccc(F)cc3)CC2)cc1)N1CCCCC1 | -0.769% (inactive) |

| Compound | max response |
| --- | --- |
| COc1ccc(C(=O)NC(C)Cn2nc(C)cc2C)cc1OC1CCN(C(C)=O)CC1 (configuration not stated) | -1.29% (inactive) |
| COc1ccc(-n2nnnc2SCc2nc(N)nc(N3CCOCC3)n2)cc1 | -3.81% (inactive) |
| CCCC[C@H]1COCCS(=O)(=O)N1Cc1cccc(Cl)c1 | 0.203% (inactive) |
| Cc1cccc(N=C2NC(=O)/C(=C/c3cn(C)c4ccccc34)S2)c1 | 3.29% (inactive) |
| CC(CO)NCC12CC3CC(CC(C3)C1)C2 (configuration not stated) | -1.89% (inactive) |
| CC(CC(=O)Nc1ccc(F)cc1F)S(=O)(=O)c1ccc2c(c1)NC(=O)CO2 (configuration not stated) | 2.18% (inactive) |
| CCOC(=O)Cc1csc(NC(=O)CSc2nc(C)cc(=O)[nH]2)n1 | -1.4% (inactive) |
| Cc1cc(Nc2ccc(C(=O)N3CCCCC3)cc2)c2cccc(C)c2n1 | -1.19% (inactive) |
| O=C(Nc1sc2c(c1C(=O)O)CCC2)c1ccccc1F | -2.19% (inactive) |
| COc1c(O)c2c(=O)cc(OC)c3c4c(OC)cc(=O)c5c(O)c(OC)c6c(c(c1C[C@@](C)(O)[C@H]6C(C)=O)c23)c54 | 2.19% (inactive) |
| COc1ccc(C/C(N)=N/OC(=O)c2ccco2)cc1OC | 22.4% (active) |
| COc1ccc(-c2noc(CNC(=O)C(C)Oc3ccccc3)n2)cc1 (configuration not stated) | 0.411% (inactive) |
| CC(=O)N1Cc2ccccc2CC1C(=O)O (configuration not stated) | -1.38% (inactive) |
| OC(c1nc2ccccc2[nH]1)C(O)C(O)C(O)c1nc2ccccc2[nH]1 (configuration not stated) | -2.45% (inactive) |
| CCN(CC)Cc1c(C(=O)N/N=C/c2cccc(OCc3ccc(F)cc3)c2)nnn1-c1nonc1N | 8.82% (inactive) |
| CC(C)(C)NC(=O)NC(=O)COC(=O)Cc1c(F)cccc1Cl | 6.65% (inactive) |
| Cc1cccc(CC(=O)N2CCN=C2SCc2ccc([N+](=O)[O-])cc2)c1 | -3.02% (inactive) |
| S=c1[nH]cc(-c2ccc(Cl)cc2)n1-c1ccccc1 | 9.09% (inactive) |
| CS(=O)(=O)Nc1ccccc1N=C(c1ccccc1)c1ccccc1 | -4.16% (inactive) |
| CCCC(=O)N=c1sc2cccc(F)c2n1C | -3.69% (inactive) |
| O=C(C1CCN(S(=O)(=O)c2ccc(Br)s2)CC1)N1CCN(C2CCCCC2)CC1 | 3.94% (inactive) |
| CC(=O)c1cc(C#N)c(SCC(=O)Nc2nccs2)nc1C | 24.6% (active) |
| Cc1cc2ccccn2c1C(=O)c1cccc(S(=O)(=O)N2CCOCC2)c1 | -0.598% (inactive) |

| Compound | max response |
| --- | --- |
| Cc1nnc(C)n1/N=C/c1ccc(C(C)C)cc1 | 4.86% (inactive) |
| O=c1oc2ccccc2cc1-c1cn(-c2ccccc2)c(=S)[nH]1 | 7.59% (inactive) |
| COc1ccccc1C(=O)N/C(=C/c1ccc2c(c1)OCO2)C(=O)Nc1cccc(C(=O)O)c1 | -2.49% (inactive) |
| Cc1ccc(NC(=O)CN(C)Cc2ccc(F)cc2)c([N+](=O)[O-])c1 | 12.6% (active) |
| CCOC(=O)c1cnc(-n2nc(C)cc2C)nc1NNc1cc(C)nc(-c2ccccc2)n1 | -1.88% (inactive) |
| CCOC(=O)c1oc2ccccc2c1NC(=O)c1cccs1 | -3.1% (inactive) |
| Cc1nc2nc(CSc3nc4ccccc4s3)cc(=O)n2[nH]1 | -7.38% (inactive) |
| O=C1Oc2ccccc2C(=O)/C1=C/c1ccccc1O | 12.4% (inactive) |
| CSC(=S)N/N=C/c1c[nH]c2ccccc12 | 19.8% (active) |
| C=CCN1C(=O)C(Cc2cccc(Cl)c2)S/C1=N/N=C/c1ccco1 (configuration not stated) | 6.81% (inactive) |
| Cn1c(NC(=O)c2ccccc2)nc2ccccc21 | 25.8% (active) |
| COc1ccc(N2CCN(C3CC(=O)N(c4ccc5c(c4)OCCO5)C3=O)CC2)cc1 (configuration not stated) | 1.96% (inactive) |
| NC1=NC(=O)C(Cc2cccc(Cl)c2Cl)S1 (configuration not stated) | -1.63% (inactive) |
| CCN(CC)CCCNC(=O)c1ccc2c(=O)n(Cc3ccc4c(c3)OCO4)c(=S)[nH]c2c1 | 5.61% (inactive) |
| CCCn1nc(C(=O)N2CCCc3ccccc32)c2ccccc2c1=O | -1.1% (inactive) |
| CCC(C)(C)NC(=O)CN(C(=O)CCC(=O)Nc1nccs1)c1ccc2c(c1)OCO2 | -3.66% (inactive) |
| CCOc1ccccc1C(=O)NC1CC2CCCC(C1)N2Cc1ccccc1 (configuration not stated) | -3.26% (inactive) |
| COc1ccc(-c2ccc(C3C4C=CCCC4(C)C(=O)N3Cc3ccccc3)c(F)c2)cc1OC (configuration not stated) | 12.4% (inactive) |
| COc1ccc(OC(C)C(=O)NCCc2nc3ccccc3[nH]2)cc1 (configuration not stated) | -2.98% (inactive) |
| Cc1ccc2cc(/C=N/NC(=O)[C@@H]3CCCN3)c(Cl)nc2c1 | 12.2% (inactive) |
| Cc1ccc(OCC(=O)Nc2ccc(N3CCN(C(=O)c4ccco4)CC3)cc2)c(C)c1 | -1.02% (inactive) |
| Nc1nc(SCCOc2ccccc2)n[nH]1 | 10.5% (inactive) |
| Cc1cc(C)n(CCC(=O)N2CCN(S(=O)(=O)c3ccc(C)c(C)c3)CC2)n1 | -4.77% (inactive) |
